Screening data (PubChem)
ERAP1 inh: blocks human ERAP1 aminopeptidase activity; Q9NZ08; recombinant ERAP1, Leu-AMC fluorescence, 60 min; inhibition, % at 10.7 µM; 0.15% of 340,000 active; AID 652197;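 active means mean replicate inhibition of at least 30%, or all replicates individually reaching that 30% level; inactive means mean below 30% and not every replicate reaching it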
FGF22 binding: FGF22 (human) thermal shift binding | activity (Tm shift, normalised), % at 9.99 µM | AID 651658 | Q9HCT0 | recombinant FGF22 thermal shift, SYPRO orange fluorescence; percent of sucrose octasulfate shift, DMSO zero | 1.5% of 340,000 active;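 active means mean Tm shift, scaled 0 neutral to 100 positive control, at about 1.3% or above, every replicate too, limit read from the data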
AF4-AF9 inh: blocks AF4 peptide binding to human AF9; 0.47% of 350,000 active; AlphaScreen, biotin-AF4 peptide binding to FLAG-AF9; inhibition, % at 10 µM;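 active means every replicate reaching a set inhibition limit, whatever the replicate mean, cut at about 25% in these data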
RAD52 anneal inh: inhibitors of human RAD52 DNA annealing; P43351; recombinant RAD52 DNA annealing, FRET fluorescence; inhibition, % at 18.7 µM; 0.46% of 360,000 active; AID 651710;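 active means every replicate showing at least 50% inhibition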
DENV2 CPE rescue: protects cells from dengue virus 2 cytopathic effect | DENV2-infected cells, cytopathic effect rescue, plate reader | CPE inhibition, % at 9.99 µM | 1.7% of 350,000 active | AID 651640; in the data active means CPE inhibition above about 20%, passing the limit was not always enough; tested in BHK-21 cells
Hits are given with their value. Most compounds without a hit are left out; they make up all but 4% or so of the library.

Results for C[C@@H]1CCCCO[C@H](CN(C)Cc2ccncc2)[C@H](C)CN([C@H](C)CO)C(=O)c2cc(NC(=O)c3ccccc3)ccc2O1 ?
ERAP1 inh: inactive; FGF22 binding: inactive; AF4-AF9 inh: inactive; RAD52 anneal inh: inactive; DENV2 CPE rescue: inactive

Results for COc1cc2c3c(c1OC)-c1cc4c(cc1CC3(C#N)N(C(=O)c1ccccc1)CC2)OCO4 (centres undefined) ?
ERAP1 inh: inactive; FGF22 binding: 43.0; AF4-AF9 inh: inactive; RAD52 anneal inh: inactive; DENV2 CPE rescue: inactive

How did COc1ccc(-c2cc(C)no2)cc1S(=O)(=O)NCCc1ccco1 do in these assays?
ERAP1 inh: inactive; FGF22 binding: inactive; AF4-AF9 inh: 25.8; RAD52 anneal inh: inactive; DENV2 CPE rescue: inactive

What do the screens show for `CO[C@H]1CN(C)C(=O)c2ccc(NS(=O)(=O)c3ccccc3C)cc2OC[C@H](C)NC[C@@H]1C`?
ERAP1 inh: inactive; FGF22 binding: inactive; AF4-AF9 inh: inactive; RAD52 anneal inh: inactive; DENV2 CPE rescue: inactive

What do the screens show for `COc1ccc2nc3ccccc3[n+]([O-])c2c1`?
ERAP1 inh: inactive; FGF22 binding: inactive; AF4-AF9 inh: inactive; RAD52 anneal inh: inactive; DENV2 CPE rescue: inactive

Results for C=CCn1cnnc1SCC(=O)N(C1CCCCC1)C1CCS(=O)(=O)C1 (centres undefined) ?
ERAP1 inh: inactive; FGF22 binding: inactive; AF4-AF9 inh: inactive; RAD52 anneal inh: inactive; DENV2 CPE rescue: inactive

What do the screens show for `O=C(Nc1ccc(F)cc1)N1CC(=O)N2[C@@H](CO)[C@H](c3ccc(C#Cc4ccc(F)cc4)cc3)[C@@H]2C1`?
ERAP1 inh: inactive; AF4-AF9 inh: inactive; RAD52 anneal inh: inactive; DENV2 CPE rescue: inactive

Results for O=C(CCCN1C(=O)/C(=C/c2ccccc2)SC1=S)Nc1ccccc1O ?
ERAP1 inh: inactive; FGF22 binding: inactive; AF4-AF9 inh: inactive; RAD52 anneal inh: inactive; DENV2 CPE rescue: inactive

Results for CN(CC(=O)Nc1ccccc1Cl)C(=O)COC(=O)c1ccc(-c2ccc(O)cc2)cc1 ?
ERAP1 inh: inactive; FGF22 binding: inactive; AF4-AF9 inh: inactive; RAD52 anneal inh: inactive; DENV2 CPE rescue: inactive

How did O=C(COC(=O)CNC(=O)c1ccc(Cl)cc1)Nc1ncc(C(F)(F)F)cc1Cl do in these assays?
ERAP1 inh: inactive; FGF22 binding: inactive; AF4-AF9 inh: inactive; RAD52 anneal inh: inactive; DENV2 CPE rescue: 76.2

How did CNC(=O)C[C@H]1CC[C@@H]2[C@H](COC[C@@H](O)CN2C(=O)Nc2ccc3c(c2)OCO3)O1 do in these assays?
ERAP1 inh: inactive; FGF22 binding: inactive; AF4-AF9 inh: inactive; RAD52 anneal inh: inactive; DENV2 CPE rescue: 102.3

How did O=S(=O)(N[C@@H]1CC[C@@H](CCn2cc(C3CC3)nn2)O[C@H]1CO)c1ccc(Cl)cc1 do in these assays?
ERAP1 inh: inactive; FGF22 binding: inactive; AF4-AF9 inh: inactive; RAD52 anneal inh: inactive; DENV2 CPE rescue: inactive

What do the screens show for `CC(=O)c1c(C)[nH]c(C(=O)Nc2cc(F)ccc2C)c1C`?
ERAP1 inh: inactive; FGF22 binding: 43.1; AF4-AF9 inh: inactive; RAD52 anneal inh: inactive; DENV2 CPE rescue: inactive

What do the screens show for `COc1ccc2c3c([nH]c2c1)[C@@H](CO)N(C(=O)c1cnccn1)CC31CCN(S(C)(=O)=O)CC1`?
ERAP1 inh: inactive; FGF22 binding: inactive; AF4-AF9 inh: inactive; RAD52 anneal inh: inactive; DENV2 CPE rescue: 33.7

Results for OCCNCCCCOc1cccc(Br)c1 ?
ERAP1 inh: inactive; FGF22 binding: inactive; AF4-AF9 inh: inactive; RAD52 anneal inh: inactive; DENV2 CPE rescue: 39.1

What do the screens show for `N=C(N)SCc1cn(-c2ccccc2)nc1-c1ccc(Br)cc1`?
ERAP1 inh: inactive; FGF22 binding: inactive; AF4-AF9 inh: 32.8; RAD52 anneal inh: inactive; DENV2 CPE rescue: inactive

How did O=c1cnnc(N/N=C/C2CC=CCC2)[nH]1 (centres undefined) do in these assays?
ERAP1 inh: inactive; FGF22 binding: 44; AF4-AF9 inh: inactive; RAD52 anneal inh: inactive

How did Cc1cccc(C(C(N)=O)c2ncc(C(F)(F)F)cc2Cl)c1 (centres undefined) do in these assays?
ERAP1 inh: inactive; FGF22 binding: 43.6; AF4-AF9 inh: inactive; RAD52 anneal inh: inactive; DENV2 CPE rescue: inactive

Results for O=C(NCC1CCCCC1)[C@H]1[C@H](CO)[C@H]2Cn3c(ccc(-c4ccccc4)c3=O)[C@@H]1N2 ?
ERAP1 inh: inactive; FGF22 binding: inactive; AF4-AF9 inh: inactive; RAD52 anneal inh: inactive; DENV2 CPE rescue: inactive

Results for O=C(C[C@H]1C[C@@H]2c3cc(NC(=O)C4CCOCC4)ccc3O[C@@H]2[C@@H](CO)O1)NCCc1ccccc1 ?
ERAP1 inh: inactive; FGF22 binding: inactive; AF4-AF9 inh: inactive; RAD52 anneal inh: inactive; DENV2 CPE rescue: inactive

What do the screens show for `COc1ccc(NC(=O)N(C)C[C@H]2Oc3ccc(NC(=O)NC4CCCCC4)cc3CC(=O)N([C@H](C)CO)C[C@@H]2C)cc1`?
ERAP1 inh: inactive; FGF22 binding: inactive; AF4-AF9 inh: inactive; RAD52 anneal inh: inactive; DENV2 CPE rescue: inactive

Results for O=C1CN(C(=O)COC(=O)c2c(F)cccc2Cl)c2ccccc2N1 ?
ERAP1 inh: inactive; FGF22 binding: inactive; AF4-AF9 inh: inactive; RAD52 anneal inh: inactive; DENV2 CPE rescue: 26

What do the screens show for `CCCNC(=O)NC[C@H]1[C@H](c2ccc(C3=CCCCC3)cc2)[C@@H](CO)N1C(C)=O`?
ERAP1 inh: inactive; FGF22 binding: inactive; AF4-AF9 inh: inactive; RAD52 anneal inh: inactive; DENV2 CPE rescue: 22

Results for CO[C@H](CN(C)S(=O)(=O)c1cccc(Cl)c1)[C@H](C)CN([C@H](C)CO)S(=O)(=O)c1ccc(Cl)cc1 ?
ERAP1 inh: inactive; FGF22 binding: inactive; AF4-AF9 inh: inactive; RAD52 anneal inh: inactive; DENV2 CPE rescue: inactive

How did OCCN1CCN(CC/C=C2/c3ccccc3CSc3ccccc32)CC1 do in these assays?
ERAP1 inh: inactive; FGF22 binding: inactive; AF4-AF9 inh: inactive; RAD52 anneal inh: inactive; DENV2 CPE rescue: inactive
